Laboratory results taken from PubChem BioAssay AID504850 (National Center for Advancing Translational Sciences (NCATS), 2011).
Among all 2,300 compounds or so, about 1,200 (52%) were called active. Inconclusive results (about 34%) are left out. So high a share suggests a set chosen from earlier hits. Some of the results follow. Values without a mark were called inactive. Calls follow the shape of the dose curve; as a rule, active = well fitted inhibition curve with a large enough effect; inconclusive = small, poorly fitted or top-dose-only effect, or effect the other way; inactive = no such curve, though single readings can be large or run the other way.

Test: Confirmation screen for delayed death inhibitors of the malarial parasite plastid, 48 hour incubation; also: nearly all actives have a fitted effect of over 65% in size
Conditions: P. falciparum-infected erythrocytes, luciferase growth; series mostly up to 28.7 µM; activity change, negative = inhibition: at the top concentration
In short: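 Erythrocytes infected with luciferase-expressing P. falciparum (2% hematocrit, 0.1% parasitemia) incubated with compounds 48 hours at 37 C, 5% CO2, in RPMI/Albumax. Growth inhibition scored as reduced luminescence after detection reagent.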
% is scaled to controls: 0 for no effect and ±100 for the full control effect; potency is read from the fitted curve at half-maximal effect.

SMILES	Potency	activity change, negative = inhibition [%]
COc1cc(/C=C(/C(=O)c2cccs2)c2nc3ccccc3[nH]2)ccc1O	8.91 µM (active)	–
CN(C(=O)CN1C(=O)CCSc2ccc(S(=O)(=O)N3CCCC3)cc21)c1ccccc1	11.2 µM (active)	–
CCCCC1(c2ccc(F)cc2)NC(=O)N(CC(=O)N2CCN(C(=O)c3ccco3)CC2)C1=O (stereo not given)	14.1 µM (active)	–
COC1C(OC(=O)/C=C/C=C/C=C/C=C/C(=O)O)CCC2(CO2)C1C1(C)OC1CC=C(C)C (stereo not given)	0.0562 µM (active)	–
COc1ccc(Cn2c(O)c(C=Nc3ccc(O)cc3)c3ccccc3c2=O)cc1	10 µM (active)	–
CC1CN(c2nc(-c3ccc(Br)cc3)nnc2-c2ccccc2)CC(C)N1 (stereo not given)	3.98 µM (active)	–
CCOC(=O)c1c(C)nc(C)c(C(=O)OCC)c1-c1ccc(Br)cc1	12.6 µM (active)	–
Cc1ccc(-n2nc3c(=O)n(CCCC(=O)NCc4ccco4)nc(C)c3c2C)cc1	6.31 µM (active)	–
CCN1CCN(Cc2c(O)ccc3c2O/C(=C\C=C\c2ccccc2)C3=O)CC1	3.98 µM (active)	–
COc1ccc(Cl)cc1NC(=O)C(=O)NCc1ccncc1	–	-9.93
CCCN1CCC(NC(=O)CC2C(=O)NCCN2Cc2cccc(OC)c2)CC1 (stereo not given)	–	-4.3
Cc1sc2nc[nH]c(=O)c2c1-c1ccc(Cl)cc1	–	-18.2
CCc1ccc(NC(=O)CN(c2cc(C)cc(C)c2)S(=O)(=O)c2c(C)[nH]c(=O)[nH]c2=O)cc1	12.6 µM (active)	–
CC(=O)Nc1cccc(C(=O)/C=C/c2ccc(Br)cc2)c1	14.1 µM (active)	–
O=C(/C=C/c1cccnc1)/C=C/c1cccnc1	4.47 µM (active)	–
CCCC(=O)N=C1SC2CS(=O)(=O)CC2N1c1ccc(CC)cc1 (stereo not given)	7.94 µM (active)	–
CO[C@H]1OC2O[C@@]3(C)CC[C@H]4[C@H](C)CC[C@@H]([C@H]1C)[C@@]24OO3 (stereo not given in full)	0.0708 µM (active)	–
COc1ccc(S(=O)(=O)N2CCCCCC2)cc1C(=O)N(C)CC(=O)Nc1cc(C)ccc1C	7.94 µM (active)	–
COc1ccc(C(=O)NCC(=O)N/N=C/c2ccc([N+](=O)[O-])s2)cc1OC	11.2 µM (active)	–
CSC1=NC(C)(C)C=C(/C=C/c2c(Cl)cccc2Cl)N1	10 µM (active)	–
Clc1ccc2nc(-c3ccccn3)c(Nc3ccc4c(c3)OCO4)n2c1	11.2 µM (active)	–
COc1cc([N+](=O)[O-])c(OC)cc1SCc1n[nH]c(=S)n1-c1ccc(F)cc1	14.1 µM (active)	–

SMILES	Potency	activity change, negative = inhibition [%]
CCCN1C2=C(C(=O)CCC2)C(c2ccc(O)c(Br)c2)C2=C1CCCC2=O	12.6 µM (active)	–
CO[C@@H]1[C@@H](OC2OC(C)C(OC3CC(C)(O)C(OC(=O)CC(C)C)C(C)O3)C(N(C)C)C2O)[C@@H](CC=O)C[C@@H](C)C(=O)/C=C\C2O[C@H]2C[C@@H](C)OC(=O)C[C@H]1OC(C)=O (stereo not given in full)	7.08 µM (active)	–
COc1cccc(CNC(=O)c2cc3oc4ccccc4c3n2C)c1OC	–	4.7
O=C(NCCCN1CCCC1)c1ccc2c(c1)N(Cc1ccccc1F)C(=O)c1ccccc1S2=O (stereo not given)	12.6 µM (active)	–
CN1C(=O)C(C)(C)c2cc(S(=O)(=O)NCC3CCC(C(=O)NCc4ccc(F)cc4)CC3)ccc21 (stereo not given)	15.8 µM (active)	–
N=c1c2c(n(Cc3ccc(Cl)c(Cl)c3)c3c1CCC3)CCCC2	0.355 µM (active)	–
O=C(NC1CCC1)C1CCC(=O)N(Cc2ccccc2F)C1 (stereo not given)	–	-11.4
CC1=CC(C)(C)N2C(=O)C3(NCCc4c3[nH]c3ccccc43)c3cc(C)cc1c32 (stereo not given)	14.1 µM (active)	–
CCOC(=O)c1c(C)[nH]c(C(=O)Nc2cc(OCC)c(N3CCOCC3)cc2OCC)c1C	2.51 µM (active)	–
O=C(CCl)Nc1ccc(S(=O)(=O)Nc2nccs2)cc1	2.24 µM (active)	–
COc1cccc(/C=C2\SC(=O)N(CCC(=O)NC3CCS(=O)(=O)C3)C2=O)c1 (stereo not given)	–	-17.6
COCCN1CCCC(CNCc2cn(C)nc2-c2ccc(Oc3ccccc3)cc2)C1 (stereo not given)	7.94 µM (active)	–
Cc1ccc(S(=O)(=O)N(CC(=O)NCc2ccco2)c2ccccc2C)cc1	12.6 µM (active)	–
O=C(NCc1ccccn1)c1cc(-c2ccc(-c3ccccc3)cc2)nc2ccccc12	15.8 µM (active)	–
CCOC(=O)CCC(=O)Nc1ncnc2c1C(c1ccccc1)c1c(ccc3ccccc13)O2 (stereo not given)	8.91 µM (active)	–
Cc1ccnc(NCc2ccc(Cl)cc2)c1	–	18
Cc1ccc(NC(=O)c2ccc(Nc3c([N+](=O)[O-])cc([N+](=O)[O-])cc3[N+](=O)[O-])cc2)cc1	3.16 µM (active)	–
COC(=O)c1ccc(CSc2ccccc2C)o1	–	-5.45
Cc1cccc(N2CCN(S(=O)(=O)c3ccc4c(c3)NC(=O)CO4)CC2)c1C	15.8 µM (active)	–
CN(c1ccccc1)S(=O)(=O)c1ccc(NC(=O)c2nc(S(C)(=O)=O)ncc2Cl)cc1	–	-6.44
O=S(=O)(c1cccs1)N1CCC(CO)(Cc2cccc(F)c2)CC1	–	-62
CSC1=NC(C)(C)C=C(/C=C/c2ccc(Cl)cc2Cl)N1	1.78 µM (active)	–

SMILES	Potency	activity change, negative = inhibition [%]
O=C(C[n+]1ccccc1)Nc1ccc(Cl)c([N+](=O)[O-])c1	12.6 µM (active)	–
CCn1c(=O)cc(C(=O)OC)sc1=Nc1ccc(F)c(F)c1	–	-21.8
Cc1ccccc1C1c2[nH]c3ccccc3c2CCN1Cc1cccn1-c1ncccn1 (stereo not given)	12.6 µM (active)	–
O=C(NC1CC1)C1=C[C@@H](C2CCCCC2)C[C@@H](OCc2ccc(CO)cc2)O1	12.6 µM (active)	–
Nc1nc(SCC(=O)NCC2CCCO2)[nH]c(=O)c1NC(=O)c1ccc(F)c(F)c1 (stereo not given)	12.6 µM (active)	–
CCc1ccc(Nc2n[n+](-c3ccccc3)c(-c3cccc(Cl)c3Cl)s2)cc1	3.16 µM (active)	–
COc1cccc(Nc2ccc(N3CCCCC3)cc2)c1OC	6.31 µM (active)	–
COc1ccc(C(=O)NCC(=O)N/N=C(C)\C=C\c2ccccc2)cc1OC	–	-5.66
Cc1cccc(-c2c(NC(=O)c3ccco3)oc3ccc(Cl)cc3c2=O)c1	–	-26.2
COC(=O)c1ccc(NC(=O)c2cccc(NC(=O)c3ccccc3)c2)cc1	8.91 µM (active)	–
C=CCNC(=O)c1cnc2n(c1=O)CCS2	–	-0.495
CCN(CC)CCn1c2c(c(SCC(=O)Nc3nc4ccccc4s3)nc1=O)CCCC2	7.08 µM (active)	–
O=C(Cc1cccs1)NCCc1ccc(Cl)cc1	4.47 µM (active)	–
CCc1cc(SC#N)ccc1N	10 µM (active)	–
CCOc1ccccc1CNC(=O)CN1C(=O)CSc2ccc(S(=O)(=O)N3CCOCC3)cc21	10 µM (active)	–
COc1ccc([N+](=O)[O-])c(S(=O)(=O)c2ccccc2)n1	–	-55.2
Cn1nnnc1Sc1ncnc2scc(-c3cccc(F)c3)c12	12.6 µM (active)	–
COc1ccc(CCNc2cc(C)nc3c(-c4ccc(Cl)cc4)c(C)nn23)cc1OC	12.6 µM (active)	–
Nc1nc(N)nc(-c2cc([N+](=O)[O-])ccc2O)n1	–	-11.4
CC[C@H]1OC(=O)[C@H](C)[C@@H](O[C@H]2C[C@@](C)(OC)[C@@H](O)[C@H](C)O2)[C@H](C)[C@@H](O[C@@H]2O[C@H](C)C[C@H](N(C)C)[C@H]2O)[C@](C)(O)C[C@@H](C)CN(C)[C@H](C)[C@@H](O)[C@]1(C)O	14.1 µM (active)	–
CCC1CCCCN1CCCNC(=O)Cn1c(=O)c2cccn2c2cccnc21 (stereo not given)	–	-8.96
O=C(COc1ccccc1)NNc1c2ccccc2nc2ccccc12	11.2 µM (active)	–

SMILES	Potency	activity change, negative = inhibition [%]
Cc1ccc(-c2nnc(N3CCOCC3)c3ccccc23)cc1S(=O)(=O)NCC1CCCO1 (stereo not given)	7.08 µM (active)	–
CC1(C)COC(/C=C/c2cccc([N+](=O)[O-])c2)=N1	14.1 µM (active)	–
COc1ccc(NC(=O)c2c(-c3c(Cl)cccc3Cl)noc2C)c(OC)c1	3.16 µM (active)	–
Cc1cc(C)cc(CC(Cc2nc3ccccc3[nH]2)c2nc3ccccc3[nH]2)c1 (stereo not given)	2.24 µM (active)	–
Cc1cc(Cl)cc(C)c1OCCn1ccnc1	12.6 µM (active)	–
O=C(Nc1ccc(Cl)cc1)c1ccc(CN2CCc3ccccc3C2)cc1	14.1 µM (active)	–
CCn1c(Cc2ccccc2)nnc1SCC(=O)Nc1nc(C)cs1	12.6 µM (active)	–
COc1ccc2cc3[n+](cc2c1OC)CCc1cc2c(cc1-3)OCO2	1.12 µM (active)	–
COc1cccc(/C=C2\SC(N3CCCC(C)C3)=NC2=O)c1OC (stereo not given)	12.6 µM (active)	–
O=C(c1ccccc1Br)N1CCN(c2ccccn2)CC1	–	5.69
O=c1oc2ccccc2c(O)c1CN1CCCCC1	–	18.3
CC1(CCc2ccc3c(c2)OCO3)NCCc2c1[nH]c1ccccc21 (stereo not given)	8.91 µM (active)	–
Cc1sc2nc(C3CC3)nc(SCC(=O)N3c4ccccc4CC3C)c2c1C (stereo not given)	14.1 µM (active)	–
Cn1cc([N+](=O)[O-])c(C(=O)Nc2ccc(C3CCCCC3)cc2)n1	–	-26.5
CC(C)N(c1ccccc1)c1ccc(NC(=O)CCl)cc1	11.2 µM (active)	–
CC(C)=N/N=C1/NC(=O)C(Cc2ccccc2)S1 (stereo not given)	11.2 µM (active)	–
Cc1c(NC(=O)CSc2nnc3c4ccccc4n(CCc4ccccc4)c3n2)c(=O)n(-c2ccccc2)n1C	11.2 µM (active)	–
Cc1onc(-c2c(F)cccc2Cl)c1-c1nnc(-c2ccc(C(F)(F)F)cc2)o1	5.62 µM (active)	–
COc1ccc(C2CC(c3cccs3)=NN2C(=O)CSc2nnc(N)s2)cc1OC (stereo not given)	14.1 µM (active)	–
